Compound activity: PubChem BioAssay, Broad Institute
AF4-AF9 inh = inhibitors of human MLL-AF4/AF9 interaction. 0.47% of 350,000 active. inhibition, % at 10 µM. P42568. AlphaScreen, biotin-AF4 peptide binding to FLAG-AF9;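 active = every replicate reaching a set inhibition limit, whatever the replicate mean, cut at about 25% in these data; inconclusive = mean inhibition reaches that limit but some replicates miss it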
Target sequence (P42568 whole entry, looked up): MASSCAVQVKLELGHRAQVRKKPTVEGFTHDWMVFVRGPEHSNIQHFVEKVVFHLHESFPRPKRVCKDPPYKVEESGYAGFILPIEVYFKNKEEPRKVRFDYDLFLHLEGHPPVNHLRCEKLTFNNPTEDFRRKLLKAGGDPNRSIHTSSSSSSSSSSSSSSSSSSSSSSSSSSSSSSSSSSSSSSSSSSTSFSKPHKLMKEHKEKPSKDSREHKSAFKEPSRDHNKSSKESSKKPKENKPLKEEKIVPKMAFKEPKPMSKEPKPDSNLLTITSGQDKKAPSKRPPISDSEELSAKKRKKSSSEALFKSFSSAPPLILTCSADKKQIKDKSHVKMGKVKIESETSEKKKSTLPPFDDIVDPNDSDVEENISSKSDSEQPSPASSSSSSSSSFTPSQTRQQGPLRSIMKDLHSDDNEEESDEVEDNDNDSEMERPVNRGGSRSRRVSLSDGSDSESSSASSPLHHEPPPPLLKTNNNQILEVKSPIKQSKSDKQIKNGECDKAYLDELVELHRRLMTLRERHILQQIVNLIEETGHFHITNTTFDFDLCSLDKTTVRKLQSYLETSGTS
esBAF inh = SWI/SNF esBAF complex inhibition | 2% of 350,000 active | reporter increase, % at 12.5 µM | mouse ES cells, Bmi1-luciferase knock-in reporter, 24 h; 100% = twice the neutral-well signal | AID 602393; in the data active = activation above about 40%; inconclusive = no clear call, values can overlap the other calls;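 note: a rise in the Bmi1 reporter signal indicates esBAF inhibition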
MITF act = increases MITF-driven TRPM1 promoter luciferase signal. 0.75% of 300,000 active. SK-MEL-5 TRPM1-promoter luciferase, 24 h; % of positive control, neutral wells = 0. AID 588334. activation, % at 12.5 µM;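 active = mean activation of at least 80% with every replicate also reaching 80%; inconclusive = mean reaches 80% but some replicate falls short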
rRNA inh HTS = inhibits bacterial ribosomal RNA function over humanized ribosomes. E. coli WT GFP vs humanized-ribosome RFP mutants, fluorescence, 24 h; active compounds read low; DMSO median 0, no signal -100. GFP signal change (wild-type ribosome), % (concentration not given with the values). 1.6% of 350,000 active. AID 720706;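 active = significant combined selectivity score with lowered wild-type GFP, culture density cut under 30%, mutant RFP and density less affected; inactive = any of these conditions unmet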
Wnt bcat act = activators of Wnt/beta-catenin signaling. 1.2% of 300,000 active. activation, % at 9.35 µM. Wnt/beta-catenin reporter cell assay, activator, plate reader; in the data active = activation above about 30%, passing the limit was not always enough; inconclusive = no clear call, values can overlap the other calls
Large screens that a line does not name were inactive; ! = not active in a repeat. An excerpt weighted towards active compounds, which were near 3.7% of everything screened.

CCOC(=O)c1sc(Nc2ccc(OCC)cc2)nc1C	none (no result: esBAF inh)
COC(=O)[C@@]1(Cc2ccccc2CN=[N+]=[N-])N=C(c2ccc(OCCCO)cc2)O[C@H]1c1ccccc1N=[N+]=[N-]	none (no result: esBAF inh, MITF act, rRNA inh HTS, Wnt bcat act)
Cn1c(NCc2ccccc2O)nc2ccccc21	esBAF inh 53, MITF act inconclusive (no result: AF4-AF9 inh, rRNA inh HTS)
COc1ccc(OCC2CNC(=O)O2)cc1 (stereo not drawn)	none (no result: esBAF inh, Wnt bcat act)
Cc1nn(-c2ccccc2)c(Cl)c1/C=N/NC(=O)OC(C)(C)C	rRNA inh HTS -20, Wnt bcat act 34 (no result: esBAF inh)
Nc1nn(-c2ccccc2)c(N)c1N=Nc1ccccc1	none (no result: AF4-AF9 inh, esBAF inh, rRNA inh HTS)
COc1ccc(CC2(C)OC(c3ccc([N+](=O)[O-])cc3)=NN2C(C)=O)cc1 (stereo not drawn)	AF4-AF9 inh 27 (no result: esBAF inh)
O=C(Nc1ccc(C(F)(F)F)cc1)c1ccccc1	esBAF inh 53, MITF act 100
Cc1csc(NC(=O)CSc2nc3sc(C)c(C)c3c(=O)[nH]2)n1	none (no result: AF4-AF9 inh, MITF act, rRNA inh HTS)
O=C(Nc1cccc(O)c1)c1cccc(S(=O)(=O)N2CCCC2)c1	none (no result: AF4-AF9 inh, MITF act, rRNA inh HTS, Wnt bcat act)
Cc1c(C(=O)NCCSCc2c(F)cccc2Cl)cnn1-c1ccc(F)cc1	rRNA inh HTS -36
O=C(Nc1cccc(S(=O)(=O)N2CCCC2)c1)c1cccc(S(=O)(=O)N2CCOCC2)c1	AF4-AF9 inh 26
Cc1c(C(=O)NCCSCc2cccc(C(F)(F)F)c2)cnn1-c1ccc(F)cc1	rRNA inh HTS -37
CCCCN(CC)C(=O)c1cc2cc3ccc(OC)cc3nc2o1	esBAF inh 88, Wnt bcat act 58 (no result: AF4-AF9 inh, rRNA inh HTS)
O=C(NCc1ccco1)c1sc2cc(Cl)ccc2c1Cl	none (no result: AF4-AF9 inh, rRNA inh HTS)
CCOC(=O)c1c(N)sc(C(=O)Nc2ccccc2F)c1C	rRNA inh HTS -26
CC#CCOCC1CNC(=O)O1 (stereo not drawn)	Wnt bcat act 429 (no result: MITF act, rRNA inh HTS)
O=C(NC(=O)c1ccccc1Cl)C(=O)Nc1ccc(Cl)cc1	none (no result: esBAF inh)
C=CCNC(=O)CSc1nnc(-c2ccccc2Br)n1-c1cccc(C(F)(F)F)c1	none (no result: AF4-AF9 inh, rRNA inh HTS)
CO[C@@H]1CN(C)C(=O)c2ccc(NC(=O)c3ccccc3F)cc2OC[C@H](C)N(C(C)=O)C[C@H]1C	none (no result: MITF act, Wnt bcat act)
O=C(Nc1ncc([N+](=O)[O-])s1)c1cccs1	Wnt bcat act 42.3!
CC(=O)c1cccc(NC(=O)NCCc2ccc(Cl)cc2)c1	none
Cc1c(N2C(=O)/C(=C/C3CC=CCC3)SC2=S)c(=O)n(-c2ccccc2)n1C (stereo not drawn)	none (no result: esBAF inh, MITF act)
CC(C)(C)C(=O)/C=C(N)/C=C/c1ccccc1	esBAF inh 57 (no result: AF4-AF9 inh, rRNA inh HTS, Wnt bcat act)
O=C(COC(=O)c1ccc(-c2ccc([N+](=O)[O-])cc2)o1)NC(=O)NC1CCCCC1	rRNA inh HTS -33 (no result: Wnt bcat act)
CCC1=Nc2cc(C(=O)NCc3ccco3)ccc2Sc2ccc(Cl)cc21	none (no result: AF4-AF9 inh, esBAF inh, rRNA inh HTS)
O=C(/C=C/c1ccccc1Cl)N(Cc1cccs1)C1CCS(=O)(=O)C1 (stereo not drawn)	rRNA inh HTS -35 (no result: AF4-AF9 inh, MITF act)
COc1ccc(/C=C/C(=O)N2CCN(c3ccccn3)CC2)cc1	rRNA inh HTS -23
CC(C)c1ccc(Nc2nnc(SCC(=O)NCC3CCCO3)s2)cc1 (stereo not drawn)	Wnt bcat act 47
Cc1cc2nc(-c3cc(N4CCOCC4)ccc3[N+](=O)[O-])ccn2n1	none
O=C(O)CC(Sc1ccc(Cl)cc1)C(=O)Nc1ccccc1 (stereo not drawn)	none (no result: esBAF inh, MITF act)
O=c1c2c3c(sc2nc2n1CCCCC2)CCCC3	esBAF inh 50, Wnt bcat act 39 (no result: AF4-AF9 inh, MITF act, rRNA inh HTS)
CCC(=O)N1CCc2cc(Br)cc(S(=O)(=O)N(C)c3ccc(OC)cc3OC)c21	rRNA inh HTS -30
Cc1ccc2c(C)c(C(=O)N(C)C(C)c3ccncn3)oc2c1C (stereo not drawn)	esBAF inh 51
C=CCC1(CC=C)CCCN1C(=O)C1CCC(=O)N(CCc2ccc(OC)cc2)C1 (stereo not drawn)	esBAF inh 69
COc1ccc(N2CCN(c3ccc(N)cc3C#N)CC2)cc1	none (no result: AF4-AF9 inh, rRNA inh HTS)
COc1cccc(NC(=O)Nc2ccc(C)c(Cl)c2)c1	esBAF inh 55, MITF act inconclusive
C[C@@H]1CN([C@@H](C)CO)C(=O)c2c(c3ccccc3n2C)-c2ccccc2CO[C@@H]1CN(C)C(=O)Nc1ccc2c(c1)OCO2	esBAF inh 50 (no result: MITF act, Wnt bcat act)
CCOC(=O)c1cc(-c2csc(-c3ccc(C(F)(F)F)cc3)n2)on1	none (no result: esBAF inh)
CCOc1ccc(NC(=O)c2cccnc2SC)cc1	none
O=[N+]([O-])c1ccccc1C=CC=NN=Cc1ccccc1O	Wnt bcat act 71 (no result: esBAF inh)
O=C(O)c1ccc(Cl)c(NCc2ccncc2)c1	none (no result: MITF act)
O=C(NCCOC(=O)c1ccc([N+](=O)[O-])cc1)c1cccnc1	none
Cc1ccc(NC(=O)C2CCN(S(=O)(=O)c3ccc4ccccc4c3)CC2)nc1	esBAF inh 58
